Compound activity (PubChem)
CYP2C19 inh: inhibitors of human CYP2C19; P33261; CYP2C19 Supersomes, luciferin-H EGE luminescence, 30 min; inhibition, % at 5 µM; 96,000 tested, 21% active;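 active = CYP2C19 inhibition above a set limit at 5 µM in the primary screen, cut at about 50% in these data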;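 note: plate controls were negative control wells for no effect and 2.5 mM tranylcypromine positive control for full effect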
CYP2C9 inh: blocks human cytochrome P450 2C9 | CYP2C9 Supersomes, luciferin-H conversion, luminescence | 96,000 tested, 20% active | AID 777 | P11712 | inhibition, % at 5 µM;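 active = blocking of liver enzyme CYP2C9 beyond about 50% at 5 µM, limit read from the data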
Target sequence (P11712 whole entry, looked up): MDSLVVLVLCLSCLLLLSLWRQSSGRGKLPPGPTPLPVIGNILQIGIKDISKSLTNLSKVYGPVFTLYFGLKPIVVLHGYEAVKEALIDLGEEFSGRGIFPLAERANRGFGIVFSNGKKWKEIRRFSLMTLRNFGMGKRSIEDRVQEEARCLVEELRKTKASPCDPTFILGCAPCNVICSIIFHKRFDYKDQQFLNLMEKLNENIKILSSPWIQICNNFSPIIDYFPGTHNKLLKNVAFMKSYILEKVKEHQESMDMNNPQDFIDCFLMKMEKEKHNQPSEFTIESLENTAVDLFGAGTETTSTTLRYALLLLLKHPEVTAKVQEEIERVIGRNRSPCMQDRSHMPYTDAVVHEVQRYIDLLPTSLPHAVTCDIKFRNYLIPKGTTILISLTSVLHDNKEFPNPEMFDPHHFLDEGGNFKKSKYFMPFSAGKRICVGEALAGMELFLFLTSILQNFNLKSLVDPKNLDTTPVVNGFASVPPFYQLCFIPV
PostGolgi ctrl: growth of the yeast control strain, post-Golgi counter-screen. efflux-deficient yeast background strain, growth absorbance A615, 16 h. 98,000 tested, 5% active. inhibition, % at 10 µM. AID 738
PostGolgi yeast: growth inhibition of a yeast mutant, post-Golgi transport screen | inhibition, % at 10 µM | post-Golgi transport phenotypic cell assay | 98,000 tested, 0.9% active;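 note: yeast cells grown in 1536-well plates; yeast grown about 18 h at 30C before absorbance read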
CYP2C9 act: increases human cytochrome P450 2C9 activity; P11712; activation factor at 5 µM; recombinant CYP2C9, luciferin-H conversion, luminescence; hits give high values; factor 1 = untreated enzyme, 0 = blocked; AID 1024; 96,000 tested, 1.4% active;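 active = activation factor of 2 or more for CYP2C9 at a 5 µM dose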;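 note: 0 = sulfaphenazole-blocked wells and 1 = vehicle-only wells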
CYP2C19 act: increases human CYP2C19 enzyme activity | P33261 | recombinant CYP2C19, luciferin-H EGE luminescence; hits give high values; 0 = fully inhibited enzyme, 1 = untreated enzyme | activation factor at 5 µM | 96,000 tested, under 10 active | AID 1025;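 active = activation factor of at least 2 at 5 µM in the primary screen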;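 note: 0 = wells with 2.5 mM tranylcypromine and 1 = vehicle-only wells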
The depositor's hits bear a star; . = not tested or not shown. An excerpt weighted towards active compounds, which were near 32% of everything screened. Cut-off read from the data, not from the text of the source, unless noted: active = inhibition above about 30%; inactive = the rest.

SMILES	CYP2C19 inh	CYP2C9 inh	PostGolgi ctrl	PostGolgi yeast	CYP2C9 act	CYP2C19 act
COc1ccc(NC(=O)c2ccccc2C)c(OC)c1	38	-15	13	-8	1.2	0.6
C=CCSc1nc(-c2ccc3c(c2)OCO3)cc(C(F)(F)F)c1C#N	26	39	3	5	0.6	0.7
CCOC(=O)CSc1nc2cccnc2n1-c1ccc(F)cc1	36	18	3	-4	0.8	0.6
O=C(c1ccccc1NS(=O)(=O)c1ccc(Br)s1)N1CCCC1	69*	8	24	-2	0.9	0.3
Cc1nc(N2CCOCC2)c(C#N)c(C)c1Br	56*	20	-1	0	0.8	0.4
N#Cc1nc(-c2ccco2)oc1N1CCc2ccccc2C1	68*	86*	9	6	0.1	0.3
CCOC(=O)C1=C(C)NC(C)=C(C(=O)OCC)C1C(=O)OCC(=O)N1c2ccccc2CC1C (centres undefined)	93*	100*	3	2	0	0.1
Cc1cc(N2CCOCC2)c2c(N)c(C)cc(C)c2n1	8	4	8	-7	1	0.9
CC1(C)Cc2c(c(N3CCCC3)nc3sc4c(N5CCN(CCO)CC5)ncnc4c23)CO1	.	.	6	7	.	.
CCCc1cc(=O)[nH]c(SCC(=O)N(C)CC(=O)Nc2ccccc2CC)n1	-1	8	12	2	0.9	1
COc1ccc(NC(=O)CSc2nc3ccccc3c(=O)n2CCNC(C)=O)c(OC)c1	48	51*	22	-4	0.5	0.5
CCOc1cc(NC(=O)c2ccco2)c(OCC)cc1NC(=O)c1cc(OC)c(OC)c(OC)c1	21	57*	8	-2	0.4	0.8
Cc1ccc2c(CC(=O)NC3=NCCS3)coc2c1	38	29	33*	-2	0.7	0.6
Cc1cc(C(=O)O)c(C)n1-c1ccccc1	22	65*	1	-4	0.4	0.8
O=C(Cn1cc2c(n1)CCCC2)N1CCCC1	0	-10	6	3	1.1	1
COc1ccc(C)cc1N(CC(N)=O)S(=O)(=O)c1ccc(C)cc1	90*	54*	-3	-8	0.5	0.1
Cc1cc(C)c2cc(CN(Cc3cccnc3)C(=O)c3ccc(F)cc3)c(Cl)nc2c1	52*	46	10	-4	0.5	0.5
CC1(C)CC(=O)N(CC(=O)NCc2ccccc2)c2ccccc2S1(=O)=O	69*	39	5	0	0.6	0.3
COc1cc(C(=O)NCc2ccc(-c3nc4ccccc4o3)cc2)cc(OC)c1OC	16	14	4	5	0.9	0.8
CCOC(=O)c1ccc2nc(NC(=O)c3ccco3)sc2c1	.	.	29	-7	.	.
O=C(NC1=NCCS1)c1cc(-c2ccccc2)nn1-c1ccccc1	-17	-14	.	.	1.1	1.2
CN1C(=O)CC(N2CCN(Cc3ccc(Cl)cc3)CC2)C1=O (centres undefined)	23	7	9	-4	0.9	0.8
CCOC(=O)c1ccc(NC(=O)c2cn(-c3ccccc3)nc2-c2ccncc2)cc1	15	31	30*	90*	0.7	0.8
CN1C(=O)N(S(=O)(=O)c2ccc(F)c(F)c2F)C(=O)C1(C)C	0	-7	-3	-12	1.1	1
O=C(NC(NNc1ccc([N+](=O)[O-])cc1)(C(F)(F)F)C(F)(F)F)c1ccccc1Cl	45	53*	44*	1	0.5	0.6
SMILES	CYP2C19 inh	CYP2C9 inh	PostGolgi ctrl	PostGolgi yeast	CYP2C9 act	CYP2C19 act
C/C(CC(=O)NCc1ccco1)=N\NC(=O)Cc1ccc(Cl)cc1	10	7	0	-11	0.9	0.9
COc1ccc(S(=O)(=O)CCC(=O)N2c3ccccc3CC2C)cc1 (centres undefined)	38	-96	5	4	2*	0.6
CC(C)CN(C(=O)COC(=O)Cc1c[nH]c2ccccc12)C1CCS(=O)(=O)C1 (centres undefined)	28	7	11	6	0.9	0.7
CCOC(=O)N1CCN(c2nc(-c3ccco3)cc(C(F)(F)F)n2)CC1	42	75*	27	0	0.2	0.6
C=CCOc1cccc(C2/C(=C(/O)c3ccc(F)cc3)C(=O)C(=O)N2CCN2CCOCC2)c1 (centres undefined)	9	2	22	-9	1	0.9
CN(c1cc(=O)n2ccccc2n1)C1CCCCC1	50	16	-3	4	0.8	0.5
